PubChem BioAssay (Tox21)
Results filed as inconclusive are left out. Where a call stands in place of a potency, no number is given. Unmarked numbers belong to inactive results. Activity calls are given as the source filed them. The call rests on the fitted dose curve.

Assay: p53 small molecule agonists, cell-based qHTS assay with rat liver microsomes (AID 1963578)
Conditions: HCT-116 p53RE-bla, beta-lactamase ratio, 16 h; series mostly up to 66 µM; activation: at the top concentration
Outline: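 p53RE-bla cells, 4,000/well, pre-incubated 5 h, then given compounds plus rat liver microsomes (0.5 mg/mL final) and NADPH (0.5 mg/mL final). Incubation 16 h at 37 C; beta-lactamase reporter read by LiveBLAzer fluorescence after 2 h at room temperature.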
In the case of `CC(C)[N+](C)(CCC(C(N)=O)(c1ccccc1)c1ccccc1)C(C)C`, the “activation” value is reported as -1.67% [at 30.3 µM]. In the case of `O=C(Cl)CCl`, the “activation” value is reported as -1.72%. In the case of `COC(=O)c1ccccc1N`, the Potency is reported as “inactive”. With `CN(C)NC(=O)CCC(=O)O` the Potency was “inactive”. In the case of `CN(C)C(=O)C(c1ccccc1)c1ccccc1`, the Potency is reported as “inactive”. For `ClCc1ccccn1`, the Potency was “inactive”. In the case of `CCCOC(=O)c1ccccc1C(=O)OCCC`, the Potency is reported as “inactive”. In the case of `Cc1ccc(N)c(N)c1`, the Potency is reported as “inactive”. For `N#CC1(N=NC2(C#N)CCCCC2)CCCCC1`, the “activation” value was 0.0589%. For `C=C(C)C(=O)OCC(CC)CCCC` (centres undefined), the Potency was “inactive”. For `O=C(CCN1CC1)OCC(CO)(COC(=O)CCN1CC1)COC(=O)CCN1CC1`, the “activation” value was -1.49%. For `CCCCOC(=O)c1ccccc1C(=O)OCCCC`, the Potency was “inactive”. With `CC(O)CN(CC(C)O)CC(C)O` (centres undefined) the “activation” value was 0%. With `CN(N=O)C(N)=O` the “activation” value was 0.0442%. In the case of `CCOC(=O)c1cncn1C(C)c1ccccc1` (centres undefined), the “activation” value is reported as -2.11% [at 30.3 µM]. In the case of `CCN(CC)c1ccccc1`, the Potency is reported as “inactive”. For `CCOc1nc(F)cc2nc(S(=O)(=O)Nc3c(Cl)cccc3Cl)nn12`, the “activation” value was -3.23%. For `O=[N+]([O-])c1ccccc1O`, the Potency was “inactive”. With `Nc1ccc(N=Nc2ccc(-c3ccc(N=Nc4c(S(=O)(=O)O)cc5cc(S(=O)(=O)O)c(N=Nc6ccccc6)c(O)c5c4N)cc3)cc2)c(N)c1` the “activation” value was 0.741% [at 30.3 µM]. For `c1ccc(P(c2ccccc2)c2ccccc2)cc1`, the Potency was “inactive”. With `CCCCCBr` the “activation” value was -1.75%. For `c1ccc2c(c1)sc1ccccc12`, the Potency was “inactive”. For `COc1ccc2c3c1O[C@H]1[C@H](O)CC[C@H]4[C@@H](C2)N(C)CC[C@@]341`, the “activation” value was -0.575%. For `CN(C)CCc1c[nH]c2cccc(OP(=O)(O)O)c12`, the “activation” value was 0.234%. In the case of `CC(Cl)C(=O)O` (centres undefined), the “activation” value is reported as 0.514%. For `Clc1ccc(Cl)cc1`, the Potency was “inactive”. With `FC(F)(F)c1ccc(Cl)cc1` the Potency was “inactive”. In the case of `CCCCCCCCCBr`, the “activation” value is reported as -0.845%. In the case of `COC(=O)NS(=O)(=O)c1ccc(N)cc1`, the Potency is reported as “inactive”. For `CC(O)CN1CCN(CC(=O)[O-])CCN(CC(=O)[O-])CCN(CC(=O)[O-])CC1.[Gd+3]` (centres undefined), the “activation” value was 5.63% [at 30.3 µM]. For `Nc1cnn(-c2ccccc2)c(=O)c1Cl`, the “activation” value was -1.22%. For `Cl[C@H]1OCCO[C@@H]1Cl`, the Potency was “inactive”. In the case of `O=[N+]([O-])c1cc(Cl)ccc1Cl`, the “activation” value is reported as -6.04%. For `c1nc[nH]n1`, the Potency was “inactive”. With `COC[C@H](C)N(C(=O)CCl)c1c(C)csc1C` the “activation” value was 0.496%. In the case of `CCC(=O)Nc1ccc(Cl)c(Cl)c1`, the Potency is reported as “inactive”. For `C=C(C)C(=O)OCC1CO1` (centres undefined), the Potency was “inactive”. In the case of `O=C(NC(=O)c1c(F)cccc1F)Nc1cc(Cl)c(OC(F)(F)C(F)C(F)(F)F)cc1Cl` (centres undefined), the Potency is reported as “inactive”.

Assay: p53 small molecule agonists, cell-based qHTS assay with human liver microsomes: qHTS cell viability counter screen (AID 1963579); further: nearly all actives have a fitted effect of over 45% in size
Conditions: p53RE-bla HCT-116 viability, ATP luminescence, 16 h, HLM; series mostly up to 66 µM; activity change, negative = cytotoxicity: at the top concentration
Outline: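 p53RE-bla cells, 4,000/well, dosed 5 hours after plating, with human liver microsomes (0.5 mg/mL final) plus NADPH (0.5 mg/mL final), 16 hours at 37 C. Viability read as CellTiter-Glo luminescence after 30 min at room temperature.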
With `CC(C)[N+](C)(CCC(C(N)=O)(c1ccccc1)c1ccccc1)C(C)C` the “activity change, negative = cytotoxicity” value was 6.41% [at 30.3 µM]. With `O=C(Cl)CCl` the “activity change, negative = cytotoxicity” value was -0.472%. For `COC(=O)c1ccccc1N`, the Potency was “inactive”. With `CN(C)NC(=O)CCC(=O)O` the Potency was “inactive”. With `CN(C)C(=O)C(c1ccccc1)c1ccccc1` the Potency was “inactive”. With `ClCc1ccccn1` the Potency was “inactive”. In the case of `CCCOC(=O)c1ccccc1C(=O)OCCC`, the Potency is reported as “inactive”. With `Cc1ccc(N)c(N)c1` the Potency was “inactive”. With `N#CC1(N=NC2(C#N)CCCCC2)CCCCC1` the “activity change, negative = cytotoxicity” value was 1.32%. In the case of `C=C(C)C(=O)OCC(CC)CCCC` (centres undefined), the “activity change, negative = cytotoxicity” value is reported as -0.744%. With `O=C(CCN1CC1)OCC(CO)(COC(=O)CCN1CC1)COC(=O)CCN1CC1` the “activity change, negative = cytotoxicity” value was 8.5%. For `CCCCOC(=O)c1ccccc1C(=O)OCCCC`, the Potency was “inactive”. For `CC(O)CN(CC(C)O)CC(C)O` (centres undefined), the Potency was “inactive”. With `CN(N=O)C(N)=O` the “activity change, negative = cytotoxicity” value was -27.2%. In the case of `CCOC(=O)c1cncn1C(C)c1ccccc1` (centres undefined), the “activity change, negative = cytotoxicity” value is reported as 7.88% [at 30.3 µM]. For `CCN(CC)c1ccccc1`, the Potency was “inactive”. In the case of `CCOc1nc(F)cc2nc(S(=O)(=O)Nc3c(Cl)cccc3Cl)nn12`, the “activity change, negative = cytotoxicity” value is reported as 0.706%. With `O=[N+]([O-])c1ccccc1O` the Potency was “inactive”. In the case of `Nc1ccc(N=Nc2ccc(-c3ccc(N=Nc4c(S(=O)(=O)O)cc5cc(S(=O)(=O)O)c(N=Nc6ccccc6)c(O)c5c4N)cc3)cc2)c(N)c1`, the “activity change, negative = cytotoxicity” value is reported as 2.75% [at 30.3 µM]. With `c1ccc(P(c2ccccc2)c2ccccc2)cc1` the Potency was “inactive”. For `CCCCCBr`, the “activity change, negative = cytotoxicity” value was -4.88%. For `c1ccc2c(c1)sc1ccccc12`, the Potency was “inactive”. In the case of `COc1ccc2c3c1O[C@H]1[C@H](O)CC[C@H]4[C@@H](C2)N(C)CC[C@@]341`, the “activity change, negative = cytotoxicity” value is reported as -3.65%. In the case of `CN(C)CCc1c[nH]c2cccc(OP(=O)(O)O)c12`, the “activity change, negative = cytotoxicity” value is reported as 5.58%. With `CC(Cl)C(=O)O` (centres undefined) the “activity change, negative = cytotoxicity” value was 4.5%. In the case of `Clc1ccc(Cl)cc1`, the “activity change, negative = cytotoxicity” value is reported as -0.0238%. With `FC(F)(F)c1ccc(Cl)cc1` the Potency was “inactive”. In the case of `CCCCCCCCCBr`, the “activity change, negative = cytotoxicity” value is reported as 3.53%. In the case of `COC(=O)NS(=O)(=O)c1ccc(N)cc1`, the Potency is reported as “inactive”. With `CC(O)CN1CCN(CC(=O)[O-])CCN(CC(=O)[O-])CCN(CC(=O)[O-])CC1.[Gd+3]` (centres undefined) the “activity change, negative = cytotoxicity” value was 6.08% [at 30.3 µM]. With `Nc1cnn(-c2ccccc2)c(=O)c1Cl` the “activity change, negative = cytotoxicity” value was -4.89%. For `Cl[C@H]1OCCO[C@@H]1Cl`, the Potency was “inactive”. With `O=[N+]([O-])c1cc(Cl)ccc1Cl` the “activity change, negative = cytotoxicity” value was 2.23%. With `c1nc[nH]n1` the Potency was “inactive”. In the case of `COC[C@H](C)N(C(=O)CCl)c1c(C)csc1C`, the “activity change, negative = cytotoxicity” value is reported as 0.441%. With `CCC(=O)Nc1ccc(Cl)c(Cl)c1` the Potency was “inactive”. In the case of `C=C(C)C(=O)OCC1CO1` (centres undefined), the Potency is reported as “inactive”. In the case of `O=C(NC(=O)c1c(F)cccc1F)Nc1cc(Cl)c(OC(F)(F)C(F)C(F)(F)F)cc1Cl` (centres undefined), the “activity change, negative = cytotoxicity” value is reported as 2.58%.

Assay: p53 small molecule agonists, cell-based qHTS assay with rat liver microsomes: qHTS cell viability counter screen (AID 1963580); further: nearly all actives have a fitted effect of over 45% in size
Conditions: p53RE-bla HCT-116 + rat microsomes, ATP viability, 16 h; series mostly up to 66 µM; activity change, negative = cytotoxicity: at the top concentration
Outline: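 Viability is assessed in parallel with the p53 reporter read: HCT-116 p53RE-bla cells receive compounds plus rat microsomes and NADPH (0.5 mg/mL final apiece), incubate 16 h at 37 C, and then CellTiter-Glo luminescence is recorded.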
With `CC(C)[N+](C)(CCC(C(N)=O)(c1ccccc1)c1ccccc1)C(C)C` the “activity change, negative = cytotoxicity” value was -15.4% [at 30.3 µM]. In the case of `O=C(Cl)CCl`, the “activity change, negative = cytotoxicity” value is reported as -9.87%. In the case of `COC(=O)c1ccccc1N`, the Potency is reported as “inactive”. For `CN(C)NC(=O)CCC(=O)O`, the Potency was “inactive”. With `CN(C)C(=O)C(c1ccccc1)c1ccccc1` the Potency was “inactive”. For `ClCc1ccccn1`, the Potency was “inactive”. With `CCCOC(=O)c1ccccc1C(=O)OCCC` the Potency was “inactive”. With `Cc1ccc(N)c(N)c1` the Potency was “inactive”. In the case of `N#CC1(N=NC2(C#N)CCCCC2)CCCCC1`, the “activity change, negative = cytotoxicity” value is reported as -2.7%. In the case of `C=C(C)C(=O)OCC(CC)CCCC` (centres undefined), the Potency is reported as “inactive”. For `O=C(CCN1CC1)OCC(CO)(COC(=O)CCN1CC1)COC(=O)CCN1CC1`, the “activity change, negative = cytotoxicity” value was 9.03%. For `CCCCOC(=O)c1ccccc1C(=O)OCCCC`, the Potency was “inactive”. For `CC(O)CN(CC(C)O)CC(C)O` (centres undefined), the Potency was “inactive”. For `CN(N=O)C(N)=O`, the “activity change, negative = cytotoxicity” value was -7.6%. With `CCOC(=O)c1cncn1C(C)c1ccccc1` (centres undefined) the “activity change, negative = cytotoxicity” value was 3.67% [at 30.3 µM]. For `CCN(CC)c1ccccc1`, the Potency was “inactive”. For `CCOc1nc(F)cc2nc(S(=O)(=O)Nc3c(Cl)cccc3Cl)nn12`, the “activity change, negative = cytotoxicity” value was -2.61%. With `O=[N+]([O-])c1ccccc1O` the “activity change, negative = cytotoxicity” value was 2.23%. With `Nc1ccc(N=Nc2ccc(-c3ccc(N=Nc4c(S(=O)(=O)O)cc5cc(S(=O)(=O)O)c(N=Nc6ccccc6)c(O)c5c4N)cc3)cc2)c(N)c1` the “activity change, negative = cytotoxicity” value was 6.28% [at 30.3 µM]. For `c1ccc(P(c2ccccc2)c2ccccc2)cc1`, the Potency was “inactive”. For `CCCCCBr`, the “activity change, negative = cytotoxicity” value was 0.417%. With `c1ccc2c(c1)sc1ccccc12` the Potency was “inactive”. With `COc1ccc2c3c1O[C@H]1[C@H](O)CC[C@H]4[C@@H](C2)N(C)CC[C@@]341` the “activity change, negative = cytotoxicity” value was 2.26%. For `CN(C)CCc1c[nH]c2cccc(OP(=O)(O)O)c12`, the “activity change, negative = cytotoxicity” value was -12.9%. With `CC(Cl)C(=O)O` (centres undefined) the “activity change, negative = cytotoxicity” value was 8.1%. In the case of `Clc1ccc(Cl)cc1`, the Potency is reported as “inactive”. In the case of `FC(F)(F)c1ccc(Cl)cc1`, the Potency is reported as “inactive”. With `CCCCCCCCCBr` the “activity change, negative = cytotoxicity” value was 1.91%. With `COC(=O)NS(=O)(=O)c1ccc(N)cc1` the Potency was “inactive”. In the case of `CC(O)CN1CCN(CC(=O)[O-])CCN(CC(=O)[O-])CCN(CC(=O)[O-])CC1.[Gd+3]` (centres undefined), the “activity change, negative = cytotoxicity” value is reported as -28.1% [at 30.3 µM]. With `Nc1cnn(-c2ccccc2)c(=O)c1Cl` the “activity change, negative = cytotoxicity” value was -1.32%. With `Cl[C@H]1OCCO[C@@H]1Cl` the Potency was “inactive”. With `O=[N+]([O-])c1cc(Cl)ccc1Cl` the “activity change, negative = cytotoxicity” value was 0.517%. With `c1nc[nH]n1` the Potency was “inactive”. For `COC[C@H](C)N(C(=O)CCl)c1c(C)csc1C`, the “activity change, negative = cytotoxicity” value was -9.99%. With `CCC(=O)Nc1ccc(Cl)c(Cl)c1` the Potency was “inactive”. In the case of `C=C(C)C(=O)OCC1CO1` (centres undefined), the Potency is reported as “inactive”. With `O=C(NC(=O)c1c(F)cccc1F)Nc1cc(Cl)c(OC(F)(F)C(F)C(F)(F)F)cc1Cl` (centres undefined) the Potency was “inactive”.
